Screening data deposited in PubChem BioAssay by several laboratories.
CHT inh: inhibitors of human choline transporter CHT. Q9GZV3. CHT-expressing cells, membrane potential dye, choline response; active compounds read low. B-score at 10 µM. 0.86% of 310,000 active;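 active means B-score over 3 SD under the library average, and starting fluorescence ratio not unusually high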;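 further: choline stimulus applied at its EC90 after an EC20 pre-addition; B-score computed on integrated fluorescence ratio after choline addition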
ALR H2O2 inh: blocks human ALR sulfhydryl oxidase activity; inhibition, % (test concentration not listed); AID 485317; purified ALR, DTT oxidation, H2O2 HRP-luminol luminescence; 3.8% of 290,000 active;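 active means mean replicate inhibition above about 79%, with every replicate also reaching it, limit read from the data; inconclusive means only one of the two criteria met; inactive means mean below limit and not every replicate reaching it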
Target sequence (P55789 whole entry, looked up): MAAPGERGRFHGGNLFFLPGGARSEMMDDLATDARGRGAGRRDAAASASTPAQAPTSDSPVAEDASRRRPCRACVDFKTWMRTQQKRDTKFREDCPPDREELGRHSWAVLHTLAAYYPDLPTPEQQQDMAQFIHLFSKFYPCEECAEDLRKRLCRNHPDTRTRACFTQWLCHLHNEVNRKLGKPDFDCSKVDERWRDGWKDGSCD
AI-2 QS modul: modulators of Vibrio harveyi AI-2 quorum sensing system | Vibrio harveyi JMH597 AI-2 luminescence/OD600 ratio, 9 h; active compounds read low; strain lacks LuxN and CqsS sensors; 0 = neutral-control median | activity change, % at 7.5 µM | 0.4% of 300,000 active | AID 2094; in the data active means activity change below about -75%, passing the limit was not always enough; inconclusive means no clear call, values can overlap the other calls;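 further: luminescence divided by OD600 gain over 9 h not by final OD600 alone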
CHT PAM: allosteric activators of human choline transporter CHT; CHT-expressing cells, membrane potential dye, choline EC20; active compounds read high; LV-AA mutant CHT in HEK293 cells; B-score at 10 µM; 0.49% of 310,000 active; AID 488977;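 active means initial fluorescence not abnormally high and integrated response B-score, plate-corrected, over 3 SD above library mean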
PREPL inhibitor: human PREPL enzyme inhibition | Q4J6C6 | recombinant PREPL, fluorescence polarization activity-based probe | inhibition, % at 5.96 µM | 0.68% of 320,000 active; in the data active means inhibition above about 43%
JMH597 growth rt: retest: inhibitors of Vibrio harveyi JMH597 growth. shares compounds with AI-2 QS modul. OD600 absorbance, 9 h; lacks LuxN and CqsS sensors. growth inhibition, % at 7.5 µM. 1% of 750 active. AID 2726;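 active means every replicate shows growth inhibition above 50%; inconclusive means at least half, but not all, replicates pass that cutoff; inactive means fewer than half of replicates pass it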
BB721 const-QS lum: retest counter-screen: BB721 constitutive quorum sensing luminescence decrease; shares compounds with AI-2 QS modul; inhibition, % at 7.5 µM; AID 2727; Vibrio harveyi BB721 luminescence, 9 h; 95% of 750 active;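 active means inhibition above about 80% in every replicate, not just on average, limit read from the data; inconclusive means at least half of replicates past the limit, but not all; inactive means fewer than half of replicates past the limit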
BB721 growth: retest: blocks Vibrio harveyi BB721 growth | 3% of 750 active | growth inhibition, % at 7.5 µM | OD600 absorbance, 9 h | shares compounds with AI-2 QS modul;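 active means every replicate shows growth inhibition above 50%; inconclusive means at least half but not all replicates above 50% inhibition; inactive means under half of replicates above 50% inhibition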
AI-2 QS JMH597: Vibrio harveyi AI-2 signaling luminescence modulation – JMH597 strain, confirmation; inhibition, % at 7.5 µM; Vibrio harveyi JMH597 AI-2 quorum sensing luminescence, 9 h; luxN and CqsS knockout, AI-2 only; AID 2736; 97% of 750 active; shares compounds with AI-2 QS modul;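 active means every replicate shows more than 75% inhibition of signal versus neutral control wells; inconclusive means half to three quarters of replicates exceed 75% inhibition; inactive means fewer than half of replicates exceed 75% inhibition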
Large screens that a line does not name were inactive (follow-up assays come after a bar, where shown). A selection: hits, their analogues and other compounds. The true share with any hit is near 5%.

O=C(Cc1ccccc1[N+](=O)[O-])Nc1ccc(S(=O)(=O)N2CCCC2)cc1	AI-2 QS modul inconclusive | JMH597 growth rt inactive | BB721 const-QS lum 93 | BB721 growth inactive | AI-2 QS JMH597 94
O=C(Nc1ccc(S(=O)(=O)N2CCCC2)cc1)Nc1ccc(F)cc1F	AI-2 QS modul -96 | JMH597 growth rt inactive | BB721 const-QS lum 98 | BB721 growth inactive | AI-2 QS JMH597 99
COc1ccc(C(C(=O)NCC2CCCO2)N(C(=O)CNC(=O)c2ccco2)c2cc(C)ccc2C)cc1OC (centres undefined)	none
Cc1cccc(NC(=S)N(CCCN2CCOCC2)C(C)c2cc3ccccc3o2)c1C (centres undefined)	none (no result: ALR H2O2 inh)
O=C(Cc1ccc(Br)cc1)Nc1ccc(S(=O)(=O)N2CCCC2)cc1	AI-2 QS modul -96 | JMH597 growth rt inactive | BB721 const-QS lum inconclusive | BB721 growth inactive | AI-2 QS JMH597 99
Cn1cnnc1SCC(=O)Nc1ccc2ccccc2c1	none (no result: CHT inh, AI-2 QS modul, CHT PAM)
CCOC(=O)c1sc(-c2ccc(Br)cc2)cc1N	none
N#Cc1nc(-c2cccs2)oc1NCc1ccc(Cl)cc1	AI-2 QS modul -87 | JMH597 growth rt 93 | BB721 const-QS lum 92 | BB721 growth 102 | AI-2 QS JMH597 96
Cc1ccc(CCC(=O)Nc2ccc(Cl)cc2)o1	AI-2 QS modul -87 | JMH597 growth rt inactive | BB721 const-QS lum 91 | BB721 growth inactive | AI-2 QS JMH597 93
Cc1ccc(-c2csc3n[nH]c(=S)n23)cc1	ALR H2O2 inh 98
Cc1oc(-c2ccccc2Cl)nc1CS(=O)CC(=O)NCc1cccs1 (centres undefined)	none (no result: ALR H2O2 inh)
CCN1c2ccccc2S(=O)(=O)c2ccccc21	none
CCc1ccc(CCC(=O)Nc2ccc(C(C)=O)cc2)o1	AI-2 QS modul -94 | JMH597 growth rt inactive | BB721 const-QS lum 98 | BB721 growth inactive | AI-2 QS JMH597 99
COc1ccc(CNC(=S)Nc2ccc(F)c(Cl)c2)cc1	AI-2 QS modul -84 | JMH597 growth rt inactive | BB721 const-QS lum 92 | BB721 growth inactive | AI-2 QS JMH597 92
CCOC(=O)N1CCc2c(sc3c2c(=O)n(-c2ccc(CC)cc2)c(=O)n3CC(=O)NCC2CCCO2)C1 (centres undefined)	none
Nc1c2c(nc3c1CCCC3)CCCC2 (tested in a mixture with another compound)	none
Cc1cc(O)c(-c2cc(C(=O)Nc3cccnc3)[nH]n2)cc1C	none
N#Cc1nc(-c2ccc(F)cc2)oc1NCc1ccccc1	AI-2 QS modul -96 | JMH597 growth rt inactive | BB721 const-QS lum 95 | BB721 growth inactive | AI-2 QS JMH597 97
CCc1ccc(CCC(=O)Nc2ccc(Br)cc2)o1	AI-2 QS modul -91 | JMH597 growth rt inactive | BB721 const-QS lum 95 | BB721 growth inactive | AI-2 QS JMH597 97
CCc1ccc(O)c(-c2cc(C(=O)Nc3cccnc3)[nH]n2)c1	AI-2 QS modul -94 (no result: ALR H2O2 inh) | JMH597 growth rt inactive | BB721 const-QS lum 97 | BB721 growth inactive | AI-2 QS JMH597 97
CCN(Cc1ccc(C#CCCO)cc1)CC1CCCN(CCc2cccc(F)c2)C1 (centres undefined)	none (no result: ALR H2O2 inh)
CCOC(=O)C1CN(S(=O)(=O)c2ccc(C)cc2)C1	none
C(=N\NCc1ccccc1)/c1ccc2ncccc2c1	AI-2 QS modul -95 (no result: ALR H2O2 inh) | JMH597 growth rt inactive | BB721 const-QS lum 98 | BB721 growth inactive | AI-2 QS JMH597 99
Nc1ccccc1S(=O)(=O)NCCCCc1ccccc1	AI-2 QS modul -89 | JMH597 growth rt inactive | BB721 const-QS lum 95 | BB721 growth inactive | AI-2 QS JMH597 96
O=C(CSc1nncs1)Nc1ccc(S(=O)(=O)N2CCCC2)cc1	AI-2 QS modul -83 | JMH597 growth rt inactive | BB721 const-QS lum 93 | BB721 growth inactive | AI-2 QS JMH597 95
CN(Cc1ccccc1)c1ncnc2ccc(Br)cc12	none
O=C(O)c1ccc(NC(=S)NC(=O)c2ccc3ccccc3c2)cc1	none
CCc1ccc(CCC(=O)Nc2ccc(Cl)cc2)o1	ALR H2O2 inh 78, AI-2 QS modul -89 | JMH597 growth rt inactive | BB721 const-QS lum 96 | BB721 growth inactive | AI-2 QS JMH597 98
